# Screens from PubChem BioAssay.
# Hits are enriched below; roughly 2.2% of the tested compounds scored in any of these assays.
# NOTCH ag: agonists of NOTCH signaling; AID 434982, 2010; 15,000 tested, 0.4% active; activation, % at 2.5 µM; NOTCH signaling luciferase reporter cells, luminescence; in the data active = activation above about 2.2%
# Nox1 inh: inhibitors of human NADPH oxidase 1 (Nox1); Q9Y5S8; HT29 cells, luminol chemiluminescence ROS; inhibition, % at 6.7 µM; 16,000 tested, 0.81% active; AID 1792, 2009
# OPRK1 antag MB: antagonists of human kappa opioid receptor OPRK1, Maybridge library; 16,000 tested, 0.4% active; OPRK1 cells, antagonist mode, fluorescence readout; Kappa-type opioid receptor (Homo sapiens), P41145; inhibition, % at 9 µM; in the data active = inhibition above about 50%
# Luminol counter: counter-screen for Nox1 inhibitors: inhibitors of luminol chemiluminescence. HRP/luminol/H2O2 chemiluminescence counterscreen. inhibition, % at 6.7 µM. 16,000 tested, 0.4% active; note: reference of the scale not given here
# PME-1 Maybr inh: inhibitors of human PME-1 in Maybridge library. 16,000 tested, 0.5% active. AID 2291, 2010. recombinant PME-1, FP-Rh probe fluorescence polarization. Protein phosphatase methylesterase 1 (Homo sapiens), Q9Y570. inhibition, % at 9 µM; in the data active = inhibition above about 30%
# Target sequence (Q9Y570 whole entry, looked up): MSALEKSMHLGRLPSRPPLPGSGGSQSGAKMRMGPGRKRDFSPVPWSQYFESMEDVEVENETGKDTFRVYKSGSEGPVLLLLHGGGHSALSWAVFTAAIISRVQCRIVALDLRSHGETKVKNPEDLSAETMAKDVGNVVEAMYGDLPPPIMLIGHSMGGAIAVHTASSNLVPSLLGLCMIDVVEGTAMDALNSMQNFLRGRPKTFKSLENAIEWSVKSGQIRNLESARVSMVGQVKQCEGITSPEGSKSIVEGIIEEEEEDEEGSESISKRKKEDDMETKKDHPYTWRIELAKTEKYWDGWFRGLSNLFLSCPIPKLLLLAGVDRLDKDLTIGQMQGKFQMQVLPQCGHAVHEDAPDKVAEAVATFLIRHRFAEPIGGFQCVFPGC
# * hit, by the source's call; nt = not tested or not shown. Cut-off read from the data, not from the text of the source, unless noted: active = inhibition above about 75%; inactive = the rest.
SMILES,NOTCH ag,Nox1 inh,OPRK1 antag MB,Luminol counter,PME-1 Maybr inh
Cc1nc(C(F)(F)F)ccc1C(=O)NNc1c(Cl)cncc1Cl,-0.2,44.5,25.8,-4.5,5.1
CS(=O)(=O)c1csc(C(=O)O)c1Cl,0.8,20.0,18.2,-6.2,6.1
CN(C)c1ccc(/C=C(\C#N)S(=O)(=O)c2ccc(Cl)cc2)c(F)c1C#N,0.2,1.9,-13.4,0.2,-1.6
COc1ccc(-c2nc(N(C)c3ccccc3)[nH]c(=O)c2C#N)cc1,3.5*,-18.4,4.0,-1.3,0.2
CCC(=O)Nc1cnc(OC)c(C(F)(F)F)c1,-0.1,23.7,-5.8,-3.4,-8.9
O=C(Nc1cccc2[nH]ccc12)C1CCCCC1,2.3*,-13.2,11.0,-8.8,4.6
Cc1noc(C)c1C(=O)NNc1cc(Cl)ccc1Cl,-0.4,46.6,-8.0,11.8,-1.3
Cc1ccc(S(=O)(=O)NC(=O)Nc2ccc3c(c2)C(=O)OC3)cc1,-0.8,-19.3,1.3,-0.9,1.4
O=C(Nc1ccc(F)c(Cl)c1)c1cc(Br)ccc1O,-0.9,7.8,69.6*,-1.4,6.7
O=C1NC(=S)NC(=O)C1=Cc1c(F)cccc1Cl,-0.1,10.5,19.7,-4.3,2.4
NS(=O)(=O)c1ccc(NNC(=O)c2nccnc2C(=O)O)cc1,0.4,59.1,-3.9,-0.7,6.7
O=S(=O)(NCc1cccs1)c1c(F)cccc1F,-1.2,-5.6,-9.5,-4.3,5.5
Cc1ccc(S(=O)(=O)NC(=O)Nc2ccc(N(C)C)cc2)cc1,0.8,65.4,15.6,-22.8,40.6*
CCOC(=O)c1nsc(/C(C)=N/Nc2ccccc2)c1N,-0.1,97.8*,26.3,-0.2,6.7
O=C(Nc1ccc(-c2nc3ccccc3s2)cc1)Nc1cc(F)cc2c1OCOC2,-0.1,-17.6,-38.8,2.6,-59.4
CC(=O)Nc1onc(C)c1-c1nc(-c2ccc(Cl)cc2Cl)cs1,-1.2,-29.2,50.5*,4.1,-36.7
O=[N+]([O-])c1ccc2nc3c(O)c4ccccc4c(O)c3nc2c1,-0.5,23.7,18.2,3.4,37.7*
CN(C)n1cccc1/C=C(\C#N)S(C)(=O)=O,-0.2,4.8,-14.1,1.6,-0.5
Nc1nc(NCc2ccc(-c3cccs3)s2)n[nH]1,-0.3,56.6,0.5,0.6,2.2
Clc1ccc(-c2ccon2)c(Cl)c1,-0.3,-27.6,-2.0,-1.0,-2.5
Nc1nc2ccccc2c(=O)[nH]1,0.2,0.8,11.2,-0.1,0.8
O=C(NNc1c([N+](=O)[O-])cc(C(F)(F)F)cc1[N+](=O)[O-])c1ccco1,-0.9,89.4*,-3.1,-0.3,1.7
CCOC(=O)NNC(=S)Nc1ccccc1N1CCOCC1,1.3,-15.8,-13.8,97.9*,4.5
S=c1[nH]c(=S)c2ccccc2[nH]1,-0.4,-68.4,0.5,77.1*,1.0
CSC1=NS(=O)(=O)c2c(C)nn(C)c2S1,0.1,88.9*,20.8,21.2,6.4
SMILES,NOTCH ag,Nox1 inh,OPRK1 antag MB,Luminol counter,PME-1 Maybr inh
c1cncc(-c2csc(-c3cccnc3)n2)c1,-0.2,-44.6,-5.4,-3.2,33.8*
Nc1cc(S(=O)(=O)O)c(N)c2c1C(=O)c1ccccc1C2=O,nt,0.4,1.2,-16.4,98.6*
O=C(O)C(F)(F)C(F)(F)C(=O)NCc1cccc(Cl)c1,-0.4,3.4,50.5*,-8.5,3.0
CCOc1ccc(/C=N/NC(=O)N/N=C/c2ccc(OCC)c(OC)c2)cc1OC,0.4,0.0,-9.9,12.5,-0.7
COc1c(Cl)cc(Cl)c(OC)c1C(=O)NNc1cc(Cl)ccc1Cl,-0.5,40.9,-9.7,5.3,0.8
Cc1ccc(NCN2C(=O)c3ccc([N+](=O)[O-])cc3C2=O)cc1,0.3,76.8*,12.9,-45.7,7.1
CCC(=O)Nc1ccc2c(c1)N(CC)C(C)(C)CC2C (stereo not drawn),-0.7,93.4*,-8.7,-17.2,5.1
CC(C)(C)OC(=O)NCc1n[nH]c(=S)n1-c1ccccc1,-0.3,19.1,8.2,97.4*,1.4
O=C1c2ccc3ccccc3c2-c2cccc3cccc1c23,-0.2,-21.7,14.6,1.0,39.8*
C=CCNC(=S)NNC(=O)c1oc2nc(-c3ccc(Cl)cc3)cc(-c3ccccc3)c2c1N,-0.9,3.6,66.2*,2.0,-3.9
COc1cc(NC(=O)Nc2ccc(Cl)cc2)c(-n2c(C)ccc2C)cc1OC,-0.9,-2.8,13.1,3.8,73.8*
O=c1cc(Nc2ccc(OC(F)(F)F)cc2)c2ccccc2o1,-0.8,3.2,33.3,-8.8,54.5*
CCOC(=O)c1sc(Nc2ccccc2)c(-c2nc3ccccc3[nH]2)c1N,-0.6,18.4,-10.3,-2.8,30.9*
C/C(NNc1ncc(C(F)(F)F)cc1Cl)=C(/C#N)C(N)=S,0.2,-21.2,-10.7,1.3,2.1
COc1ccccc1C1CCN(Cc2ccc3c(c2)CCC(C)(C)O3)CC1,-0.4,-44.0,75.2*,2.4,3.4
COCCCNC(=S)NNC(=S)NCCCOC,0.2,25.2,-0.2,3.4,2.2
COc1cccc(Cc2n[nH]c(=S)n2Cc2ccco2)c1,-0.3,-10.4,5.3,99.3*,7.8
Cc1cccc(NNC(=O)C2CCC2)c1,-0.9,28.4,13.6,101.0*,-2.4
C=C1CC2CC(=O)CC(C1)C2,-0.8,13.8,-1.0,-9.1,6.2
CSc1cccc(NC(=S)NCc2ccc(C#N)cc2)c1,-0.3,14.3,-5.7,-4.3,60.6*
COc1ccc(S(=O)(=O)Nc2cc(C)c(C)cc2[N+](=O)[O-])c(OC)c1,-0.5,-27.1,14.4,2.7,32.6*
O=C(Nc1ccc(F)c(F)c1)C1CCC1,-0.5,-8.6,-0.8,-0.1,-1.0
O=C(N/N=C/c1c(Cl)cccc1Cl)c1nc(-c2ccc([N+](=O)[O-])cc2)no1,1.5,5.9,3.9,-4.4,2.2
Fc1ccc(-n2c(Cc3ccsc3)n[nH]c2=S)cc1,0.0,-50.9,-11.3,84.2*,-0.7
COc1cc(C(=O)Oc2ccc(Cl)cc2Cl)cc(OC)c1OC,-0.3,-2.9,8.8,-8.8,-0.4
SMILES,NOTCH ag,Nox1 inh,OPRK1 antag MB,Luminol counter,PME-1 Maybr inh
O=c1[nH]c2cccnc2[nH]c1=O,-0.3,-96.8,-22.5,-1.0,1.3
CS(=O)(=O)/C(C#N)=C/c1cccn1S(=O)(=O)c1ccccc1,-0.3,-7.4,-0.1,-3.2,31.2*
Cc1nc2ccc([N+](=O)[O-])cc2nc1C,0.0,6.8,5.8,-1.1,0.1
COC(CN=C(NC#N)SC)OC,-1.1,-21.8,5.3,-1.5,3.0
FC(F)(F)c1cccc(CSc2n[nH]c(=S)s2)c1,-0.6,15.2,6.2,99.0*,6.6
Cc1nn(C)c(C)c1NC(=O)c1ccccc1NS(=O)(=O)c1cc(Cl)sc1Cl,-0.4,-38.1,-11.4,-0.3,2.9
Clc1ccc2c(Nc3ccc4c(c3)OCO4)ccnc2c1,-0.5,-35.9,51.4*,7.8,2.7
O=C1NC(=S)N/C1=C\c1ccccc1Cl,0.0,18.5,35.4,75.4*,4.9
Cc1cc(C#N)c2c(c1)-c1ccccc1CC2,0.5,-22.1,7.1,-1.6,-1.4
CCOC(=O)/C(C)=N/Nc1ccc(OC(F)(F)F)cc1,-0.6,20.2,19.0,-0.8,-1.4
O=C1OCc2ccc(NS(=O)(=O)c3ccccc3)cc21,-0.4,-48.2,-0.1,2.7,-1.8
Cc1csc2ncnc(NNS(=O)(=O)c3cc(C(F)(F)F)cc(C(F)(F)F)c3)c12,0.1,101.5*,-18.3,2.9,-6.5
